Bioassay records: PubChem BioAssay, National Center for Advancing Translational Sciences (NCATS)
The list is not random: actives were taken first. Their share in the collection is about 19%.
DT40 TDP1 no CPT: qHTS for Inhibitors of human tyrosyl-DNA phosphodiesterase 1 (TDP1): qHTS in cells in absence of CPT. DT40 Tdp1-/- hTDP1 cells, no CPT, ATP luminescence, 48 h. 15% of 420,000 active. Potency, µM (top dose mostly 46.2 µM), for inactives: at the highest dose activity change, negative = growth inhibition, hits mostly inhibitors; further: potency means the concentration at half of the fitted maximal effect; nearly all actives have a fitted effect of over 55% in size
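Growth of hTDP1-complemented DT40 Tdp1-knockout cells is measured by ATP luminescence after at least 48 hr compound exposure at 37 °C, with DMSO substituting for the 20 nM CPT used in the parallel screen.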
HT1080 IDH1KD tx: kills HT-1080 cells with IDH1 knockdown. HT-1080 IDH1 knockdown viability, ATP luminescence, 48 h. Potency, µM (highest dose often 46.1 µM), without a hit: at the highest dose activity, negative = toxicity, actives largely listed as cytotoxic. 2% of 360,000 active. AID 686971;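 further: potency means the concentration at half of the fitted maximal effect; 0% = DMSO wells and -100% = cell-free medium wells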
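Cytotoxicity counter-line: IDH1KD HT-1080, 48 h, CellTiter-Glo. Curves classed by r2, magnitude and activity.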
DT40 TDP1 CPT: growth inhibition of DT40 Tdp1-/-;hTDP1 cells with camptothecin (screen for TDP1 inhibitors); chicken DT40 Tdp1-/-;hTDP1 cells + 20 nM CPT, ATP luminescence, 48 h; Potency, µM (series often up to 46.2 µM), for inactives: top-dose activity change, negative = growth inhibition, usual class: inhibitors; 12% of 420,000 active; further: potency means the concentration at half of the fitted maximal effect; nearly all actives have a fitted effect of over 55% in size
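Chicken DT40 Tdp1-/- cells stably complemented with human TDP1 were seeded at 400 cells/well in medium containing 20 nM camptothecin, exposed to pin-transferred compounds, and grown at 37 °C for at least 48 hr. Viability was read as ATP luminescence.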
IL1B secr inh: blocks inflammasome-driven IL-1 beta release | THP-1 LPS/ATP IL-1B secretion, AlphaLISA, 16 h; active compounds read low | 4.7% of 360,000 active | activity change, % at 57.5 µM | AID 743279; in the data active means activity change below about -50%; inconclusive means mostly about -30% to -49%
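THP-1 cells pretreated 1 hr with compounds (up to 57.5 uM final), then stimulated with LPS (250 ng/mL final) plus ATP (1.25 mM final); secreted IL-1B measured by AlphaLISA after 16 hr, decreased signal indicating inhibition.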
HT1080NT lethal: kills 2HG-producing HT-1080-NT fibrosarcoma cells | HT-1080-NT fibrosarcoma viability, CellTiter-Glo ATP luminescence, 48 h | Potency, µM (highest dose often 46.1 µM), without a hit: at the highest dose activity, negative = less viability, actives largely listed as cytotoxic | 1.6% of 360,000 active | AID 686970;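 further: NT is the 2HG producing partner of a matched IDH1 knockdown line; potency means the concentration at half of the fitted maximal effect; 0% = DMSO-treated cells and -100% = media-only wells without cells; nearly all actives have a fitted effect of over 55% in size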
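Read-out is CellTiter-Glo luminescence after 10 minutes at room temperature, following 48 hours' compound treatment of HT-1080-NT cells (750 cells/well, RPMI, 5% FBS, 37 degrees C).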
Starred values were filed as active, the others as inactive; i = inactive; ? = inconclusive; . = not tested or not shown; [ ] = remark or other dose. Unless noted, the call rests on the fitted dose curve; in most records, active means well fitted curve in the direction sought with a large enough effect; inconclusive means small, poorly fitted or top-dose-only effect, or another doubt; inactive means no such curve, though single readings can be large; an effect the other way counts as inactive or inconclusive. Unless noted, on the % scale 0 is the no-effect control and ±100 the full control effect.

SMILES	DT40 TDP1 no CPT	HT1080 IDH1KD tx	DT40 TDP1 CPT	IL1B secr inh	HT1080NT lethal
Cc1cccc(CC(=O)NCC(=O)NCc2cc(=O)n(C)c(=O)n2C)c1	?	8.1%	11.6µM*	1.3	3.7%
Cc1ccccc1-c1nc(CN2CCC(C(=O)N3CCN(c4ccccn4)CC3)CC2)c(C)o1	?	-1.1%	23.1µM*	-0.3	-10.9%
CCCS(=O)(=O)NCCc1csc2nc(-c3ccc(C)cc3)nn12	23.1µM*	.	?	.	.
O=C(NCc1ccc(F)cc1)c1cc(C2CCCCN2C(=O)CCCc2ccccc2)on1 (stereo not given)	23.1µM*	-0.4%	?	?	4.2%
Cc1onc(-c2c(Cl)cccc2Cl)c1C(=O)Nc1nccs1	?	-12.2%	?	27.4	-22.9%
CC1=CC2C(C(C)C)CCC(C)(O)C2CC1 (stereo not given)	-14.3%	.	-28.2%	.	.
C=CC(COCc1ccccc1)N(C(=O)OC(C)(C)C)S(=O)(=O)c1ccccc1Br (stereo not given)	16.4µM*	-9.9%	?	-3.8	-17.8%
COc1cc(O)c(C(CCN2CCOCC2)c2ccc3c(c2)OCO3)c(OC)c1 (stereo not given)	?	4.0%	?	-23.3	1.2%
COc1ccc(-c2ccnc(SCC(=O)N3CCN(c4ccccc4)CC3)n2)cc1	4.6%	21.1%	-4.7%	7.8	14.6%
CN(Cc1nccs1)C(=O)c1cc(COc2cccc3cnccc23)on1	10.3µM*	9.2µM*	7.31µM*	-14.9	23.1µM*
Cc1ccc(NC(=O)CSc2nc(-c3ccc(F)cc3)nc3c2Cc2c(CO)cnc(C)c2O3)cc1C	-27.0%	.	-0.7%	.	.
CC(=O)Nc1nonc1-c1nnc(SCc2ccc(F)cc2)n1C	?	.	-20.9%	.	.
CCC(C)NS(=O)(=O)c1ccc(S(=O)(=O)N2CC=C(c3ccc(F)cc3)CC2)cc1 (stereo not given)	18.4µM*	-16.0%	16.4µM*	-25.6	-13.4%
CCOc1ccc(N(C)C(=O)CCc2nnc3ccc(N4CCC5(CC4)OCCO5)nn23)cc1	19.5%	24.0%	-12.6%	-7.9	1.7%
C/C(=N\NC(=O)CCC(=O)NCc1ccccc1)c1ccco1	16.9%	12.0%	-11.6%	3.4	25.1%
Cc1ccc(S(=O)(=O)Nc2cccc3c2O[C@H](CN(C)C(=O)Nc2cccc4ccccc24)[C@H](C)CN([C@H](C)CO)C3=O)cc1	20.6µM*	-16.5%	20.6µM*	?	-22.4%
CCNC(=O)COC(=O)c1[nH]c(C)c(C(=O)OC)c1C	0.5%	9.9%	-5.2%	36.8	14.8%
O=C(CCNC(=O)c1ccc([N+](=O)[O-])cc1)NCCc1ccccc1	?	2.8%	?	-57.3*	5.6%
CCOc1ccc(C(=O)N2CCN(c3cccc(Cl)c3)CC2)cc1	?	-2.6%	-19.1%	-15.5	0.3%
Cc1cccc(N2CCN(C(=O)CCN3C(=O)C4C5C=CC(C5)C4C3=O)CC2C)c1 (stereo not given)	25.9µM*	-1.4%	-28.6%	-7.3	-1.1%
Cc1ccc(C)c(NC(=O)c2nnn(CC(=O)Nc3cccc(C)c3C)c2N)c1	-1.6%	.	2.4%	.	.
COc1ccccc1C1CC(c2ccc(F)cc2)Nc2ncnn21 (stereo not given)	20.6µM*	-8.1%	7.31µM*	6.2	-1.7%
C[C@H](CO)N1C[C@H](C)[C@@H](CN(C)Cc2ccc(C(=O)O)cc2)Oc2c(NC(=O)C3CC3)cccc2C1=O	-5.9%	8.2%	1.2%	25.5	6.0%
CCOc1ccc(C=Nc2cccc3ncccc23)cc1	-3.3%	-9.7%	-4.8%	19.7	-19.2%
O=C(N/N=C/c1cccc([N+](=O)[O-])c1)c1ccc(COc2ccccc2-c2ccccc2)cc1	23.1µM*	-1.6%	20.6µM*	i	4.4%
SMILES	DT40 TDP1 no CPT	HT1080 IDH1KD tx	DT40 TDP1 CPT	IL1B secr inh	HT1080NT lethal
O=C(O)CSCc1nc2ccccc2[nH]1	-2.6%	-0.7%	6.7%	17.7	0.5%
CC(O)[C@H]1CNC(=O)C(=O)N1CCc1cccc2ccccc12 (stereo not given in full)	-9.7%	9.8%	-0.6%	21.1	7.6%
COc1ccc(/C=C/C(=O)c2ccc([N+](=O)[O-])o2)cc1OC	1.16µM*	?	0.581µM*	-101.9*	?
Cc1ccc(O)c(C2=NNC(c3ccc(Cl)cc3)C2)c1 (stereo not given)	?	-29.9%	?	1.8	-23.2%
Cn1c(SCC(=O)NC(C)(C)C)nnc1-c1ccc(C(C)(C)C)cc1	23.1µM*	-1.3%	?	21.2	-10.6%
COc1cc(Cl)c(C)cc1N1C(=O)CN(Cc2ccccc2)C1=S	?	-7.4%	-26.9%	-9.5	-16.1%
